Sampled rows, rich in hits. Any-hit rate of the full collection: about 10%.
HP1b binding inh – blocks HP1-beta chromodomain binding to methylated histone tails. 390,000 compounds, 0.56% hits. AlphaScreen HP1-beta / biotin-H3K9me3 peptide binding. Potency, µM (doses to about 114 µM), for inactives: top-dose activity change, negative = inhibition, most hits filed as inhibitors. P83916; further: nearly all actives have a fitted effect of over 70% in size
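Compound inhibition of the preformed complex between 50 nM HP1-beta and 50 nM biotinylated H3K9me3 peptide was read by AlphaScreen. Buffer was PBS pH 7.4 with 0.01% Tween-20. Incubations ran 30 min at room temperature, with 10 ug/mL donor/acceptor beads.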
BAZ2B block – BAZ2B (human) inhibition | 360,000 compounds, 4.4% hits | Q9UIF8 | AlphaScreen BAZ2B-H3K14Ac peptide displacement | Potency, µM (top dose mostly 114 µM), inactives show top-dose activity change, negative = inhibition, usual class: inhibitors; further: on the % scale 0 is the no-effect control and ±100 the full control effect; nearly all actives have a fitted effect of over 60% in size
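AlphaScreen displacement of biotin-H3(5-23)K14Ac peptide (50 nM final) from BAZ2B (50 nM final) in PBS pH 7.4, 0.01% Tween-20; complex preformed 30 min RT, then compounds (top 110 uM) 30 min RT, beads 20 min dark.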
G9a inh – G9a (human) methyltransferase inhibition. G9a H3K9 monomethylation, AlphaScreen, 2 h. Q96KQ7. 350,000 compounds, 8.8% hits. Potency, µM (highest dose often 102 µM), for inactives: at the top dose activity, negative = inhibition, usual class: inhibitors; further: on the % scale 0 is the no-effect control and ±100 the full control effect; nearly all actives have a fitted effect of over 75% in size
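Methyltransferase reactions run at room temperature for 2 h (20 nM enzyme, 500 nM biotin-H3K9 peptide, 20 uM SAM) after a 15 min compound preincubation; product detected by AlphaScreen beads and anti-H3K9me1 antibody.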
JMJD2A Tudor – inhibitors of human JMJD2A Tudor domain; O75164; AlphaScreen JMJD2A-Tudor / H3K4me3 peptide binding; Potency, µM (doses to about 114 µM), inactives show at the top dose activity change, negative = inhibition, actives largely listed as inhibitors; 390,000 compounds, 4.4% hits; AID 504339; further: on the % scale 0 is the no-effect control and ±100 the full control effect; nearly all actives have a fitted effect of over 50% in size
GLS inh – glutaminase GLS (human) inhibition; Potency, µM (top dose mostly 45.5 µM), without a hit: top-dose activity change, negative = inhibition, most hits filed as inhibitors; 410,000 compounds, 0.21% hits; AID 624170; GLS enzymatic activity, qHTS titration; further: on the % scale 0 is the no-effect control and ±100 the full control effect
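hKGA in 45 mM KH2PO4 pH 8.2, 0.02% Tween-20 with pin-transferred compounds; 1 mM L-glutamine (stock) plus glutamate oxidase/HRP/Amplex Red coupling added. Fluorescence read initially and after 30 min at RT.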
Active calls of the source: *; [ ] = remark or other dose. The call rests on the fitted dose curve; in most records, active means well fitted curve in the direction sought with a large enough effect; inconclusive means small, poorly fitted or top-dose-only effect, or another doubt; inactive means no such curve, though single readings can be large; an effect the other way counts as inactive or inconclusive. Potency means the concentration at half of the fitted maximal effect.

Screening O=C(CSC1=NCCS1)N1N=C(c2cccs2)CC1c1ccc(F)cc1 (stereo not given) returned GLS inh -3%.
`Cc1nc(C)c(-c2csc(NCc3ccccc3)n2)s1` gave HP1b binding inh inconclusive, BAZ2B block 50µM*, G9a inh 50µM*, JMJD2A Tudor inconclusive and GLS inh 1%.
For Cc1onc(-c2ccccc2Cl)c1C(=O)O/N=C(\N)c1ccc([N+](=O)[O-])o1 the results were HP1b binding inh -12%, BAZ2B block inconclusive, G9a inh 35µM*, JMJD2A Tudor inconclusive and GLS inh 1%.
`CCc1ccc(/C=N/n2c(COc3ccccc3)n[nH]c2=S)cc1` gave HP1b binding inh -6%, BAZ2B block -26%, G9a inh 20µM*, JMJD2A Tudor inconclusive and GLS inh -15%.
Screening CCCOc1ccc(CSc2nc3ccccc3[nH]2)cc1 returned HP1b binding inh 42%, BAZ2B block 9%, JMJD2A Tudor 1% and GLS inh -2%.
For COc1ccc(NC(=S)Nc2cccc(Cl)c2)cc1OC the results were HP1b binding inh 4%, BAZ2B block -25%, G9a inh 50µM*, JMJD2A Tudor 0% and GLS inh -17%.
For Cc1nnc2sc(SCC(=O)Nc3cccc(Cl)c3)nn2c1=O the results were HP1b binding inh 57%, BAZ2B block 40µM*, G9a inh 6%, JMJD2A Tudor inconclusive and GLS inh -3%.
For Cc1nc(Nc2cnc(/C=C/c3cc(C(=O)Nc4cccc(C(F)(F)F)c4)ccc3C)cn2)cc(N2CCNCC2)n1 the results were HP1b binding inh inconclusive, BAZ2B block -38%, G9a inh 32µM*, JMJD2A Tudor inconclusive and GLS inh 0%.
`Cc1ccc(NC(=O)Cn2c(=O)n(CCCCC(=O)NCCc3ccccc3)c(=O)c3ccccc32)cc1` gave HP1b binding inh 15%, BAZ2B block 5%, G9a inh 11%[59 µM], JMJD2A Tudor -16% and GLS inh -3%.
For CN(C)CCCN1c2ccccc2Sc2ccc3ccccc3c21 the results were HP1b binding inh 7%, JMJD2A Tudor -33% and GLS inh 22%.
`CCOC(=O)c1cccc(NC(=O)CSc2nnnn2C)c1` gave HP1b binding inh 15%, BAZ2B block 8%, JMJD2A Tudor -9% and GLS inh 7%.
For CC(=O)N1CCN(c2ccc(NCc3ccc(C)s3)cc2)CC1 the results were HP1b binding inh -14%, BAZ2B block 10%, G9a inh 45µM*, JMJD2A Tudor inconclusive and GLS inh 60%.
Screening CCO/C(C)=N/n1c2nc3ccccc3nc2c2c(=O)n(C3CCCC3)c(C)nc21 returned HP1b binding inh 30%, BAZ2B block -4%, G9a inh 56µM*, JMJD2A Tudor 3% and GLS inh -9%.
O=[N+]([O-])c1cc2cccnc2c2ncccc12 was read as HP1b binding inh 20%, BAZ2B block 22µM*, JMJD2A Tudor 79µM* and GLS inh 7%.
For CC(C)C(=O)N(c1ccc2oc(=O)sc2c1)S(=O)(=O)c1ccccc1 the results were HP1b binding inh 19%, BAZ2B block -32%, G9a inh 3.2µM*, JMJD2A Tudor inconclusive and GLS inh -2%.
For O=[N+]([O-])c1ccccc1Nc1cccnc1 the results were HP1b binding inh 6%, BAZ2B block -35%, G9a inh 4%[12.7 µM], JMJD2A Tudor -26% and GLS inh 1%.
For COc1ccc(NS(=O)(=O)c2cc(NC(=O)Cc3c(F)cccc3Cl)ccc2OC)cc1 the results were HP1b binding inh 15%, BAZ2B block 12%, G9a inh -11%[59 µM], JMJD2A Tudor -14% and GLS inh 0%.
COCCCNC(=S)NNC(=O)c1ccccn1 was read as HP1b binding inh 21%, BAZ2B block 3.5µM*, G9a inh 20%, JMJD2A Tudor 20µM* and GLS inh -22%.
For Cc1ccc(-c2csc(NCCn3c(-c4ccncc4)nc4ccccc43)n2)cc1 the results were HP1b binding inh 6%, BAZ2B block -37%, G9a inh 20µM*, JMJD2A Tudor -23% and GLS inh 1%.
